From publication PMC5540273 (PLoS ONE, 2017)

Test system: T1, ERK8
T1 construct: gene MAPK15
Settings: concentration: 1 μM, replicates: in singlicate; n = 1
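Note: KINOMEscan kinase panel screen.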

Going from `CN1CCN(Cc2cccc(-c3ccc4c(Nc5ccc(Oc6ccccc6)cc5)ccnc4c3)c2)CC1` [GW578342] to `Nc1ncc(-c2ccc3nccc(-c4ccncc4)c3c2)cc1S(=O)(=O)N1CCOCC1` [GSK1627798], the “%Inh” value rises from 0% to 45%.

Going from `CN(C)S(=O)(=O)c1cc(-c2ccc3nccc(-c4cccc(S(N)(=O)=O)c4)c3c2)cnc1N` [GSK1669921] to `Cc1ccc(C)c(NC(=O)NC2CCN(c3ccnc(Nc4ccc(F)cc4)n3)C2)c1` (centres unmarked) [GSK1379720], the “%Inh” value falls from 40% to 0%.

In the case of `CCn1c(-c2nonc2N)nc2c(C#CC(C)(C)O)ncc(OCCCCN)c21.O=C(O)C(F)(F)F.O=C(O)C(F)(F)F` [GSK507274], the “%Inh” value is reported as 10%.

Test system: ERN1
Settings: concentration: 1 μM, replicates: in singlicate; n = 1

First: Cn1cc(-c2[nH]c3cc(NC(=O)[C@H](N)C4CCCCC4)cc4c3c2C=NNC4=O)cn1
Second: Cc1cccc(Nc2nc(N[C@H]3CCNC3)ncc2C(N)=O)c1.Cl [GSK2197149]
The “%Inh” value of the first is higher: 21% for the first, 7% for the second.

`O=C(Nc1ccccc1F)NC1CCN(c2ccnc(Nc3ccc(F)cc3)n2)CC1` [GSK1379800] and `COc1ccc(CNC(=O)NC2CCN(c3ccnc(Nc4ccc(F)cc4)n3)CC2)cc1` [GSK1379788] are the same in “%Inh” value: 0% for the first, 0% for the second.

Going from `Cc1ccc(F)c(C(=O)Nc2cccc(-c3nn4ccccc4c3-c3ccnc(Nc4cccc(F)c4)n3)c2)c1F` [GSK361061] to `O=C(Nc1cccc(-c2nn3ccccc3c2-c2ccnc(Nc3cccc(F)c3)n2)c1)c1c(F)ccc(F)c1Cl` [GSK357952], the “%Inh” value falls from 25% to 17%.

Compared with `O=C(O)C(F)(F)F.O=C(O)C(F)(F)F.O=c1[nH]ccc2nc(N[C@@H]3CCCNC3)nc(Nc3ccc(S(=O)(=O)N4CCOCC4)cc3)c12` [GSK2177277], `CNC(=O)c1ccccc1Nc1nc(Nc2ccc(N3CCOCC3)cc2)ncc1Cl.Cl` [GSK1576028] is higher in “%Inh” value: 60% for the first, 78% for the second.

Compared with `CN1CCN(CCCNc2nccc(-c3c(-c4ccc(F)cc4)nn4cc(C(F)(F)F)ccc34)n2)CC1` [GW621581], `CSc1cccc2c(-c3ccncn3)c(-c3ccc(F)cc3)nn12` [GW514786] is higher in “%Inh” value: 0% for the first, 12% for the second.

First: O=C(Nc1cccc(-c2nn3ccccc3c2-c2ccnc(Nc3cccc(C(F)(F)F)c3)n2)c1)c1c(F)cccc1F [GSK292658]
Second: COc1cc(Nc2nccc(-c3c(-c4cccc(NC(=O)c5c(F)cccc5F)c4)nn4ccccc34)n2)cc(OC)c1OC [GSK323521]
The “%Inh” value of the first is lower: 0% for the first, 2% for the second.

`COc1ccc(Nc2nccc(N3CCC(NC(=O)Nc4cccc(OC)c4)C3)n2)cc1` (centres unmarked) [GSK1379742] and `O=C(NC1CCN(c2ccnc(Nc3ccc(F)cc3)n2)C1)c1cc2ccccc2s1` (centres unmarked) [GSK1379716] are the same in “%Inh” value: 0% for the first, 0% for the second.

`Cc1cccc(NC(=O)Nc2ccc(Oc3ncnc4ccn(C)c34)cc2)c1` and `O=C(Nc1cccc(Oc2ccc3nc(NC(=O)C4CC4)cn3n2)c1)c1ccccc1C(F)(F)F` are the same in “%Inh” value: 0% for the first, 0% for the second.

First: O=c1[nH]cc(-c2ccc(N3CCOCC3)cc2)c2sc(-c3cn[nH]c3)cc12 [GSK2276055]
Second: c1ccc(Oc2ccc(Nc3ccnc4cc(-c5ccc(CNCCN6CCOCC6)o5)ccc34)cc2)nc1 [GW567145]
The “%Inh” value of the first is lower: 11% for the first, 26% for the second.

Going from `Nc1ncc(-c2cccnc2)c2scc(-c3ccc4c(c3)CCN4C(=O)Cc3ccccc3)c12` [GSK683281] to `Cl.Cl.NCC(NC(=O)c1cc(-c2ccccc2)c(-c2ccnc3[nH]ccc23)s1)c1ccccc1` (centres unmarked) [GSK1321561], the “%Inh” value falls from 35% to 0%.

First: Cl.Cl.NCC(NCc1ccc(-c2ccnc3[nH]ccc23)s1)c1ccccc1 (centres unmarked) [GSK1321565]
Second: Nc1ncnc2c1nc(-c1ccccc1)n2-c1ccccc1 [SKF-97293]
The “%Inh” value of the first is lower: 17% for the first, 35% for the second.

Compared with `CCn1c(-c2nonc2N)nc2c(C#CC(C)(C)O)nc(OC[C@H](N)c3ccccc3)cc21` [GSK943949], `CC(=O)Nc1nc2cnc(Nc3cc(NC(=O)c4cccc(C5(C#N)CC5)c4Cl)ccc3C)nc2s1` is higher in “%Inh” value: 4% for the first, 28% for the second.

First: CN(c1ccc(NC(=O)Nc2cc(C(F)(F)F)ccc2F)cc1)c1ccnc(Nc2ccc(S(N)(=O)=O)cc2)n1 [GW809893]
Second: COc1cccc(C2=C(Nc3ccc(Cl)c(C(=O)O)c3)C(=O)NC2=O)c1 [SB-390769]
The “%Inh” value of the first is lower: 5% for the first, 100% for the second.

In the case of `O=C(Nc1n[nH]c2nc(-c3ccc(O)cc3)ccc12)C1CC1` [SB-710363], the “%Inh” value is reported as 0%.
